These results are taken from PubChem BioAssay (EPA / NIEHS).

Activity calls are given as the source filed them. Rule for the calls: active = hit-call score of the fitted dose curve at least 0.9, where 1 is the maximum; inactive = score below 0.9.

The test can be described thus: ATG_NFI_CIS: Attagene CIS-FACTORIAL HepG2 Assay for human Nuclear Factor I (NFI) (AID 2282989). The settings on record: HepG2 cis-regulatory reporter, NFI response element transcription; actives raise or lower the signal. Put shortly:
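After transient transfection of HepG2 with cis-promoter reporter constructs and 24 h dosing, RNA is reverse-transcribed, amplified, 6-FAM end-labelled and HpaI-digested before capillary analysis. Bidirectional curve fitting against DMSO.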
As for `CC(=O)OCc1ccc2c(c1)OCO2`, the compound was classed as inactive. As to `CC(C)C[C@H]1C(=O)N2CCC[C@H]2[C@]2(O)O[C@](NC(=O)[C@@H]3C=C4c5cccc6[nH]c(Br)c(c56)C[C@H]4N(C)C3)(C(C)C)C(=O)N12`, the AC50 was 3.81 µM (active).

Consider `CCCCC(CC)COC(=O)/C=C\C(=O)OCC(CC)CCCC` (stereo not drawn), for which the result was inactive. For `Cc1cccc(Nc2ccccc2C(=O)O)c1C`, the outcome was inactive. With `S=C(S)NCCNC(=S)S`, the compound was called inactive. For `O=c1[nH]nnc2ccccc12`, the result was inactive. For `CC(C)=CCO`, the call was inactive. On the same count and under the same terms, the entry for `CCCCCCC#CC(=O)OC` is “inactive”; for `CCCCOCCOCCOCCOCCO` it is “inactive”. As to `CC(C)[C@H]1CC[C@@H](C)CC1=O`, the call was inactive. Regarding `CNCCCC12CCC(c3ccccc31)c1ccccc12`, the AC50 was 11.1 µM (active). For the compound `CC1(C)[C@H]2CC[C@]1(C)[C@H](O)C2`, the call was inactive.

As to `CCCc1c(OCCCOc2ccc(OCC(=O)O)cc2)ccc(C(C)=O)c1O`, the result was inactive. On to `CCCCCCOC(=O)CCCCC`, for which the call was inactive. On the same count and under the same terms, the entry for `O=C(O)CCCCCCCCCCC(=O)O` is “inactive”; for `CC1(C)[C@H](C(=O)OCc2cccc(Oc3ccccc3)c2)[C@@H]1C=C(Cl)Cl` it is “inactive”; for `OCCN1CCNCC1` it is “inactive”.

For `Nc1cc(N)cc(C(=O)O)c1`, the compound was classed as inactive. The same measure, in the same setting: the entry for `CCCCNC(=O)NS(=O)(=O)c1ccc(C)cc1` is “inactive”; for `CC(=O)C=CC1=C(C)CCCC1(C)C` it is “inactive”; for `O=C(O)c1cccc([N+](=O)[O-])c1` it is “inactive”. `CC(=O)C(=O)O`: the compound was called inactive.

With `COc1ccc(OC)c(OC)c1`, the compound was called inactive. Same read-out and setting: the entry for `CO[Si](CCCn1c(=O)n(CCC[Si](OC)(OC)OC)c(=O)n(CCC[Si](OC)(OC)OC)c1=O)(OC)OC` is “inactive”.

As to `COC(=O)Cc1cccc2ccccc12`, the outcome was inactive. On the same count and under the same terms, the same measure for `CC(C)=CCCC(C)CC=O` (stereo not drawn): “inactive”; for `CC(C)(Oc1ccc(CCNC(=O)c2ccc(Cl)cc2)cc1)C(=O)O`: “inactive”. Turning to `CC(=O)OCC=Cc1ccccc1`, the call was inactive. For `Nc1cccc(S(=O)(=O)c2cccc(N)c2)c1`, the compound was called inactive. The same measure, in the same setting: the same measure for `CCCCNC(=O)NS(=O)(=O)c1ccc(N)cc1`: “inactive”; for `O=Cc1ccc(F)cc1`: “inactive”; for `O=C(O)CN(CCN(CC(=O)O)CC(=O)O)CCN(CC(=O)O)CC(=O)O`: “inactive”.

For the compound `CCC/C=C/C=O`, the outcome was inactive. Regarding `CCCOCC(C)O` (stereo not drawn), the compound was classed as inactive.

Turning to `C=C(C)C(=O)OCc1ccccc1`, the compound was classed as inactive. Consider `Cc1cccc(C)c1[N+](=O)[O-]`, for which the outcome was inactive.

With `NCCCN1CCOCC1`, the compound was classed as inactive. The same measure, in the same setting: the entry for `COCCOCCOCCOCCOCCO` is “inactive”.

The term AC50 denotes the concentration at which the activity in the assay is half-maximal.
